An excerpt weighted towards active compounds, which were near 19% of everything screened.
KB-V1 MDR tox = kills drug-selected multidrug resistant KB-V1 cells | KB-V1 MDR cells viability, CellTiter-Glo, 72 h | AID 1347076 | 400,000 compounds, 3.4% hits | Potency, µM (doses to about 46.1 µM), hits mostly cytotoxic; note: nearly all actives have a fitted effect of over 60% in size
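Compound-treated KB-V1 multidrug-resistant cells, 72 h, 37 degrees C; viability by CellTiter-Glo. Fitted qHTS curves give the values.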
KB-3-1 cytotox = kills parental KB-3-1 adenocarcinoma cells. AID 1347075. Potency, µM (titrated, usually from 46.1 µM), most hits filed as cytotoxic. KB-3-1 viability, CellTiter-Glo ATP luminescence, 72 h. 400,000 compounds, 1.4% hits; note: nearly all actives have a fitted effect of over 60% in size
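Using CellTiter-Glo luminescence, growth of non-resistant KB-3-1 adenocarcinoma cells is assessed 72 h after pin-tool compound addition at 37 °C. Normalized responses across the concentration series yield fitted curves.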
DT40 TDP1 no CPT = qHTS for Inhibitors of human tyrosyl-DNA phosphodiesterase 1 (TDP1): qHTS in cells in absence of CPT; DT40 Tdp1-/- hTDP1 cells, no CPT, ATP luminescence, 48 h; AID 686978, 2013; Potency, µM (titrated, usually from 46.2 µM), for inactives: at the top dose activity change, negative = growth inhibition, most hits filed as inhibitors; 420,000 compounds, 15% hits; note: nearly all actives have a fitted effect of over 55% in size
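Stably hTDP1-transfected Tdp1-null chicken DT40 cells were treated with library compounds minus camptothecin and grown for at least 48 hr at 37 °C, after which cellular ATP was quantified by luminescence.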
HT1080 IDH1KD tx = HT-1080 IDH1 knockdown cell toxicity (counter line). HT-1080 IDH1 knockdown viability, ATP luminescence, 48 h. Potency, µM (top dose mostly 46.1 µM), without a hit: top-dose activity, negative = toxicity, usual class: cytotoxic. 360,000 compounds, 2% hits;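 note: 0% = DMSO wells and -100% = cell-free medium wells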
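IDH1KD HT-1080 cells, 750/well, RPMI + 5% FBS; compound pinned after 2 h settling; 48 h, 37 °C; CellTiter-Glo luminescence; % activity normalised to DMSO and no-cell wells; curves fitted, classed by r2 and efficacy.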
HT1080NT lethal = kills 2HG-producing HT-1080-NT fibrosarcoma cells; Potency, µM (titrated, usually from 46.1 µM), inactives show at the highest dose activity, negative = less viability, usual class: cytotoxic; AID 686970; 360,000 compounds, 1.6% hits; HT-1080-NT fibrosarcoma viability, CellTiter-Glo ATP luminescence, 48 h;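 note: NT is the 2HG producing partner of a matched IDH1 knockdown line; 0% = DMSO-treated cells and -100% = media-only wells without cells; nearly all actives have a fitted effect of over 55% in size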
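HT-1080-NT fibrosarcoma cells (2HG-overproducing), 750 cells/well in RPMI with 5% FBS, dosed after 2 h and incubated 48 h at 37C. CellTiter-Glo luminescence normalized to DMSO and no-cell wells; concentration-response curves fitted and classed.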
TDP1 cell CPT = DT40-hTDP1 cell growth loss with CPT; chicken DT40 Tdp1-/-;hTDP1 cells + 20 nM CPT, ATP luminescence, 48 h; Potency, µM (series often up to 46.2 µM), without a hit: top-dose activity change, negative = growth inhibition, actives largely listed as inhibitors; 420,000 compounds, 12% hits; note: nearly all actives have a fitted effect of over 55% in size
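Chicken DT40 Tdp1-/- cells stably complemented with human TDP1 were seeded at 400 cells/well in medium containing 20 nM camptothecin, exposed to pin-transferred compounds, and grown at 37 °C for at least 48 hr. Viability was read as ATP luminescence.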
* = called active by the depositor; i = inactive; u = inconclusive; x = not tested or not shown. Calls come from the whole dose curve; as a rule, active = well fitted curve in the direction sought with a large enough effect; inconclusive = small, poorly fitted or top-dose-only effect, or another doubt; inactive = no such curve, though single readings can be large; an effect the other way counts as inactive or inconclusive. Unless noted, % is set by controls: 0 for no effect and ±100 for the full control effect; potency is the fitted concentration of half-maximal effect.

SMILES	KB-V1 MDR tox	KB-3-1 cytotox	DT40 TDP1 no CPT	HT1080 IDH1KD tx	HT1080NT lethal	TDP1 cell CPT
COc1cccc(C2CC(c3c(-c4ccccc4)c4cc(Cl)ccc4[nH]c3=O)=NN2S(C)(=O)=O)c1OC (centres undefined)	u	u	16.4µM*	18.4µM*	u	20.6µM*
CCCCNC(=O)c1nc(C2CCN(S(=O)(=O)c3cccc(C(F)(F)F)c3)CC2)oc1-c1ccccc1	i	i	8.2µM*	-5.2%	-1.7%	9.2µM*
Cc1cccc(N(CC(=O)NCCSc2ccc(Cl)cc2)S(C)(=O)=O)c1C	i	i	u	x	x	u
O=C(CSc1ccccn1)N1CCN(C(=O)CSc2ccccn2)CC1	i	i	2.4%	3.8%	5.6%	4.9%
c1ccc(N2CCN(c3ncnc4sc5c(c34)CCC5)CC2)cc1	u	u	20.6µM*	-7.4%	-9.6%	20.6µM*
CC1CN(C(=O)c2cccc(S(=O)(=O)N3CCN(c4ccc(F)cc4)CC3)c2)CC(C)O1 (centres undefined)	u	i	u	1.2%	8.0%	25.9µM*
CCCNC(=O)C(=O)NCC(c1ccc2c(c1)OCO2)N1CCN(c2ccc(F)cc2)CC1 (centres undefined)	i	i	u	9.5%	14.1%	u
NC(=O)C(OC(=O)CNC(=O)C1CCCCC1)c1ccccc1 (centres undefined)	i	u	-22.0%	x	x	-28.8%
COc1ccc(OC)c(NC(=O)N2CCN(S(=O)(=O)c3ccc4c(ccn4C)c3)CC2)c1	i	i	x	x	x	x
C/C(Cn1nnc([N+](=O)[O-])n1)=N\NC(=O)c1ccccc1Cl	i	i	u	u	u	23.1µM*
CCCCCn1c(=O)[nH]c2cc(C(=O)N3CCN(c4ccccc4F)CC3)ccc2c1=O	u	i	14.6µM*	-3.7%	-1.3%	u
CCOC(=O)c1c(NC(=O)C2C3C=CC(C3)C2C(=O)O)sc2c1CCCC2 (centres undefined)	i	i	u	-18.6%	-16.9%	u
Cc1ccc(C)c(NC(=O)CN(C)C(=O)c2cc(S(=O)(=O)N3CCOCC3)ccc2N2CCCC2)c1	x	x	-27.7%	-10.3%	-3.8%	-16.7%
CCc1sc(C(=O)N2CCN(c3ccc(F)cc3)CC2)cc1C	i	i	14.6µM*	-0.2%	-1.8%	u
Cc1cc(C(=O)Nc2cccc(-c3nc(CNC(=O)c4ccccc4C(F)(F)F)c(C)o3)c2)c(C)o1	x	x	20.6µM*	x	x	u
CC(=O)NCCNC(=O)c1cnn(-c2nccc(-c3cc(C)sc3C)n2)c1C	x	x	-7.1%	x	x	u
COc1ccc(OC(=O)C(C)N2C(=O)c3ccccc3C2=O)cc1 (centres undefined)	i	i	-17.5%	-3.2%	-7.6%	-16.7%
COc1cc2c(cc1OCc1ccccc1)/C(=C/C(=O)OCc1ccccc1)OC2	u	i	-8.4%	-0.8%	2.1%	-16.7%
CC/C(=C(/CC)c1ccc(O)cc1)c1ccc(O)cc1	u	i	u	14.6µM*	u	u
CCOC(=O)C1CCCN(Cc2nc3ccc([N+](=O)[O-])cc3c(=O)n2-c2ccc(OC)cc2OC)C1 (centres undefined)	i	i	23.1µM*	8.2%	-5.0%	16.4µM*
CCOC(=O)C(C)On1c(-c2cccc(Cl)c2)nc2ccc([N+](=O)[O-])cc21 (centres undefined)	u	i	20.6µM*	-17.9%	-22.8%	u
COc1ccc(-n2c(SCC(=O)Nc3cccc(C(=O)O)c3)nnc2-c2ccco2)cc1	i	i	-0.2%	14.6%	16.0%	-7.2%
CCNc1ccc(Br)cc(C(=O)/C=C/c2c(Cl)cccc2Cl)c1=O	i	u	4.61µM*	u	u	5.17µM*
CCOC(=O)c1c[nH][nH]c1=O	i	i	8.3%	4.7%	2.9%	1.9%
